Source: PubChem BioAssay (several laboratories)
Hits are enriched below; roughly 4.5% of the tested compounds scored in any of these assays.
tim23-1 inh – growth inhibitors of tim23-1 mutant yeast, primary screen, luminescence, uHTS. S. cerevisiae tim23-1 growth, BacTiter-Glo luminescence, 24 h. inhibition, % at 20 µM. 330,000 tested, 1.3% active;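 active means growth inhibition of the mutant yeast at or above 50%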;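 further: temperature-sensitive mutant grown at 25 °C; plate controls were DMSO-treated mutant yeast for no effect and medium wells lacking yeast for full effect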
NLRP3 yeast inh – NALP3 inflammasome inhibitors in reconstituted yeast, primary screen, luminescence, uHTS; Yeast reconstituted NLRP3/ASC/caspase-1, beta-gal luminescence, 24 h; 330,000 tested, 0.39% active; inhibition, % at 10 µM;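 active means inhibition of 50% or more; inactive means inhibition below 50%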;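 further: plate controls were induced DMSO wells for no effect and uninduced yeast grown without galactose for full effect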
SKKanGAS inh – S. pyogenes SKKanGAS growth inhibitors in kanamycin, primary screen, streptokinase expression inhibitor project, SKKanGAS strain, BacTiter-Glo luminescence; 6 h; inhibition, % at 7.5 µM; 300,000 tested, 1.3% active;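 active means mean replicate score, as percent of positive control median, at least 50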;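 further: strain carries kanamycin resistance gene driven by streptokinase promoter and grows in 40 µg/ml kanamycin; loss of luminescence reflects streptokinase promoter inhibition or plain growth inhibition; 0% = median of DMSO wells and 100% = positive control at its reference dose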
TIM10 inh – growth inhibitors of isogenic TIM10 control yeast, primary screen, counter-screen for tim10-1 yeast inhibitor project, luminescence, uHTS | S. cerevisiae TIM10 strain growth, BacTiter-Glo luminescence, 24 h | inhibition, % at 10 µM | 330,000 tested, 1.4% active;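 active means inhibition of 40% or more at the single tested concentration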;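 further: wild-type TIM10 isogenic control strain grown at permissive 25 °C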
PfHsp90 yeast 2 – growth inhibition of PfHsp90-expressing yeast, primary screen, antimalarial PfHsp90 inhibitor project, S. cerevisiae, BacTiter-Glo luminescence, single point, set 2 | BacTiter-Glo ATP, 48 h; yeast lacking PDR1 and PDR3 efflux regulators | inhibition, % at 9.4 µM | 310,000 tested, 0.32% active | AID 504621, 2011;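 active means every replicate shows inhibition above about 80%, whatever the replicate mean, limit read from the data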;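 further: 0% = DMSO neutral controls and 100% = 20 µM radicicol positive controls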
tim10-1 inh – growth inhibitors of tim10-1 mutant yeast, primary screen, luminescence, uHTS; inhibition, % at 20 µM; S. cerevisiae tim10-1 ts strain growth, BacTiter-Glo, 24 h; AID 463190, 2010; 330,000 tested, 2.2% active;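 active means inhibition of at least 40%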;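 further: mutant grown at 25 °C; 0% = DMSO wells with yeast and 100% = wells holding no yeast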
TIM10 conf – growth inhibitors of wild-type TIM10 yeast, confirmation, counter-screen for tim10-1 synthetic lethality project, single concentration, luminescence, S. cerevisiae. shares compounds with TIM10 inh. S. cerevisiae tim10 strain growth, BacTiter-Glo luminescence, 24 h. inhibition, % at 10 µM. 4,600 tested, 63% active;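 active means inhibition of yeast growth at or above a set limit in either of two replicates at 10 µM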;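 further: this counterscreen used the strain with wild-type TIM10; 0% = yeast with DMSO and 100% = medium wells lacking yeast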
* = called active by the depositor; x = no result given.

SMILES	tim23-1 inh	NLRP3 yeast inh	SKKanGAS inh	TIM10 inh	PfHsp90 yeast 2	tim10-1 inh	TIM10 conf
O=[N+]([O-])c1cc(F)c2cccnc2c1O	-30.0	-0.3	40.3	-15.4	-52.8	4.5	x
Oc1ccccc1CN1CCN(C(O)(c2ccccc2)c2ccccc2)CC1	28.1	27.6	1.3	43.4*	21.5	15.5	52.1*
CC(C)=CCN1CCN(Cc2cn(C(C)C)c3ccccc23)CC1CCO (configuration not stated)	6.5	13.9	3.7	1.3	0.9	12.6	x
CCc1cccc(N=c2c([N+](=O)[O-])nn(-c3ccc(Cl)cc3)n2O)c1	33.5	33.5	16.5	46.5*	1.4	33.8	29.8
O=C(c1cc2sccc2n1Cc1ccc(F)cc1)N1CCN(c2nc3ccccc3s2)CC1	26.2	-5.4	23.1	43.4*	3.8	31.7	19.1
CCc1nnc(NC(=O)C(NC(=O)c2ccccc2Cl)C(C)C)s1 (configuration not stated)	-6.0	-3.5	-0.7	7.4	9.7	4.5	x
COc1ccc(CNC(=S)Nc2cc(C)cc(C)c2)cc1	14.6	-6.0	0.6	41.0*	-3.4	26.7	-15.4
Cc1ccc(S(=O)(=O)N2CCN(C(=O)c3ccc4ccccc4n3)CC2)c(C)c1	45.1	9.2	x	8.6	-23.6	21.7	x
CC1=NN(/C(=N\c2nnc(C)s2)Nc2ccc(C(C)(C)C)cc2)[C@H](c2ccc(C)cc2)S1	49.5	12.5	57.7*	52.4*	48.6	34.1	15.5
COc1ccc(C2CC(=O)C(C=NCC(C)C)=C(O)C2)cc1 (configuration not stated)	7.9	25.9	-4.4	96.6*	-25.9	-9.1	1.4
O=C(CSc1c[nH]c2ccccc12)N1CCCc2ccccc21	30.8	31.2	-2.3	7.3	-9.6	24.6	x
Cc1cc(C)cc(NC(=S)NCc2ccc3c(c2)OCO3)c1	-14.7	11.6	22.5	41.7*	-7.7	11.1	16.1
CC[C@]12c3[nH]c4cc(-c5ccco5)ccc4c3CCN1C(=O)[C@@H](CC(=O)NCCc1ccccn1)C[C@@H]2C(=O)N1CCN(C(=O)c2ccco2)CC1	32.4	x	x	-0.6	-12.7	16.8	x
Cc1ccc(C)c(NC(=S)NCc2ccc3c(c2)OCO3)c1	3.0	9.1	6.8	40.8*	-0.4	25.2	-0.2
O=C(c1cnccn1)N1CCc2c([nH]c3ccccc23)C1c1cccc(Cl)c1 (configuration not stated)	30.4	-2.9	25.1	41.2*	-11.8	22.7	23.6
CN1/C(=C\C(=S)NC(=O)c2ccccc2Cl)C(C)(C)c2ccccc21	49.7	24.2	5.3	40.3*	-0.3	36.1	14.9
Cc1nnc(SCC(=O)N(C2CCCCC2)C2CCS(=O)(=O)C2)n1C (configuration not stated)	-10.8	5.1	x	0.7	-7.0	-24.9	x
O=C(c1ccc(Br)cc1)C(CN1CCOCC1)c1ccccc1 (configuration not stated)	-19.7	20.3	-21.0	50.6*	98.3*	-122.8	59.6*
O=C(c1ccc([N+](=O)[O-])o1)N1CCN(c2nc3ccc(F)cc3s2)CC1	-41.5	24.1	8.8	40.3*	x	2.6	80.7*
COC(=O)C1=C(Nc2ccccc2NC(=O)c2ccccc2C(=O)O)CSC1	27.6	4.9	2.6	17.2	-0.8	20.9	x
COCCCNC(=S)N/N=C/c1ccc(OC)cc1	30.0	10.4	40.5	27.3	-0.5	25.1	x
COc1ccc(CN2CCN(C(=O)Cn3nc(C(=O)O)c4ccccc4c3=O)CC2)cc1F	7.0	16.0	-1.4	6.8	2.3	-15.3	x
CS(=O)(=O)c1nsc2nc(=O)c(/C=C3\C=Nc4ccccc43)c(N)n12	14.7	4.6	19.9	14.2	0.5	11.0	x
C/C(=N\Nc1ccc(Cl)cc1)c1ccccn1	40.2	9.3	-2.6	51.7*	4.4	32.2	33.7*
CCC1CCCCN1CCCNC(=O)Cn1ncc2c(C)n(Cc3ccccc3Cl)c(C)c2c1=O (configuration not stated)	2.6	1.8	1.9	-9.4	-1.5	6.4	x
SMILES	tim23-1 inh	NLRP3 yeast inh	SKKanGAS inh	TIM10 inh	PfHsp90 yeast 2	tim10-1 inh	TIM10 conf
O=C(/C=C\Nc1ccc2c(c1)OCO2)c1ccc2c(c1)OCO2	-1.3	18.2	-0.8	-13.2	6.6	-18.9	x
O=C(CN1CCN(S(=O)(=O)c2ccccc2Cl)CC1)NCC1(N2CCOCC2)CCCCC1	2.3	-0.8	x	-0.3	x	-0.4	x
O=C(O)CN1C(=O)/C(=C\c2cccc(OCc3ccc(Cl)cc3Cl)c2)SC1=S	36.6	11.3	20.6	16.9	-15.2	39.4	x
CCOC(=O)c1cn(C2CC2)c2c(F)c(F)c(F)cc2c1=O	-2.6	17.2	-19.6	-25.4	-20.4	-30.1	x
O=[N+]([O-])c1ccc(Cl)cc1N1CCCCC1	-6.7	13.0	-2.7	9.9	5.6	8.6	x
Cc1ccc(CNS(=O)(=O)c2ccc3c(c2)NC(=O)C(C)S3)cc1 (configuration not stated)	22.7	10.1	-3.3	7.9	14.4	34.1	x
O=C(Nc1ccc(S(=O)(=O)N2CCOCC2)cc1)c1ccc(Cl)s1	32.5	7.6	-0.6	40.9*	-0.8	36.0	30.4
CN(C)c1cccc(C(=O)Nc2nc3ccccc3[nH]2)c1	-11.0	17.1	8.6	14.7	-10.5	-9.1	x
CCCCCCCNC(=O)C1(CC2CC(c3ccc(Cl)cc3)=NO2)CCN(C(=O)CCCCCBr)CC1 (configuration not stated)	16.5	-9.0	-0.4	5.1	-13.9	17.0	x
CC(C)N(Cc1nc(-c2ccccc2)no1)C(=O)C(Cl)(Cl)Cl	32.3	-8.6	13.5	40.9*	x	24.1	27.0
O=C(/C=C1\C(=O)Nc2ccccc21)/C=C1\C(=O)Nc2ccccc21	x	x	x	x	-19.3	x	x
C/C(=N\NC(=S)NC(C)C)c1cccc([N+](=O)[O-])c1	37.4	-16.7	-1.9	42.5*	-27.0	33.9	6.0
COC(=O)CCS(=O)(=O)c1nc(-c2ccccc2)cc(C(F)(F)F)n1	34.1	30.6	7.3	45.0*	10.2	19.6	31.3*
O=C1NCCN(CC2CCN(CC3CCCC3)CC2)C1=O	x	x	x	x	4.4	x	x
O=C(O)CCCC1(C(=O)O)CCCC1	x	x	x	x	4.4	x	x
CCOC(=O)c1c(C)[nH]c(C(=O)N/N=C/c2ccc(Br)cc2)c1C	39.2	12.9	9.9	49.9*	-0.8	26.3	45.6*
O=C(CCCOc1ccc(Cl)cc1Cl)N/N=C/c1ccccc1O	38.8	12.1	32.9	41.3*	16.4	-1.2	39.6*
Cc1ccc(S(=O)(=O)c2nc(Nc3nccs3)sc2Cl)cc1	18.1	5.3	20.1	48.1*	x	29.3	29.2
